Assay results from a collection of fitness landscapes (doi:10.1016/j.celrep.2020.107928).
Whole data set: some 81,000 sequences, median “one-hybrid fitness for binding parS DNA” near -0.17, cut for the highest 2% near 0.51. What follows is part of a selection rich in the highest values, with near analogues and random picks from the rest.

B1: Caulobacter ParB omega fusion; a variant is named by its letters at X, in order, B8GW30 (parent)
chain: MESVVVGEPGMSEGRRGLGRGLSALLGEVDAAPAQAPGEQLGGSREAPIEILQRNPDQPRRTFREEDLEDLSNSIREKGVLQPILVRPSPDTAGEYQIVAGERAWRAAQRAGLKTVPIMVRELDDLAVLEIGIIENVQRADLNVLEEALSYKVLMEKFERTQENIAQTIGKSXSHVANXMRLLXLPDEVQSYLVSGELTAXHARAIAAAADPVALAKQIIEGGLSVRETEALARKAPNLSAGKSKGGRPPRVKDTDTQALESDLSSVLGLDVSIDHRGSTGTLTITYATLEQLDDLCNRLTRGI

Variants of: B1
Experiment: one-hybrid fitness for binding parS DNA (scaled: cognate 1, non-cognate 0); higher = stronger binding
Details: with parS DNA site
How it was run: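 On M9-minus-histidine containing 0.1 mM IPTG and 5 mM 3-AT, E. coli USO cells with a HIS3 reporter, site 19 bp from the promoter, grew 48 hours at 37°C to select Caulobacter ParB libraries randomised at four specificity codons. Plasmids from before and after were Illumina-sequenced, with three replicate libraries pooled and variants under 10 reads left out. Fitness is the log change in variant-to-wild-type read ratio, rescaled against cognate and non-cognate.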

Row | Variant | one-hybrid fitness for binding parS DNA
1 | HMTH | ≤ 0.2
2 | YIMG | ≤ 0.2
3 | ADTW | ≤ 0.2
4 | VKGM | ≤ 0.2
5 | WSTL | ≤ 0.2
6 | RAVQ | 0.23
7 | RAKD | ≤ 0.2
8 | RAVK | ≤ 0.2
9 | RAKN | 0.462
10 | RAVT | 0.77
11 | RAKT | 0.824
12 | RMYE | ≤ 0.2
13 | FKCS | ≤ 0.2
14 | AGFC | ≤ 0.2
15 | RTAS | 0.968
16 | RTFH | 0.246
17 | RTAP | ≤ 0.2
18 | RTFP | ≤ 0.2
19 | RTFS | 1.03
20 | RTAD | ≤ 0.2
21 | LFRV | ≤ 0.2
22 | GSFC | ≤ 0.2
23 | RVWI | ≤ 0.2
24 | RWVN | ≤ 0.2
25 | RWVY | ≤ 0.2

Row | Variant | one-hybrid fitness for binding parS DNA
26 | RWKH | 0.228
27 | RWKY | 0.565
28 | RWVS | 0.616
29 | RWKP | ≤ 0.2
30 | RWYY | 0.248
31 | RWVP | ≤ 0.2
32 | RWKS | 0.961
33 | YYVT | ≤ 0.2
34 | MVNS | ≤ 0.2
35 | FTLM | ≤ 0.2
36 | AFVL | ≤ 0.2
37 | RKVD | ≤ 0.2
38 | RKKT | 0.604
39 | RKVR | ≤ 0.2
40 | RKVT | 0.795
41 | RKKM | 0.231
42 | RKKF | 0.238
43 | RPEH | ≤ 0.2
44 | KRWH | ≤ 0.2
45 | QVGR | ≤ 0.2
46 | CDRV | ≤ 0.2
47 | YIYL | ≤ 0.2
48 | MNCF | ≤ 0.2
49 | ICRD | ≤ 0.2
50 | RAQS | 0.998

Row | Variant | one-hybrid fitness for binding parS DNA
51 | RIQH | ≤ 0.2
52 | RDQS | ≤ 0.2
53 | RPQS | ≤ 0.2
54 | RAQD | ≤ 0.2
55 | RCQS | 0.986
56 | RIQS | 0.99
57 | RTQH | 0.332
58 | RTQD | 0.202
59 | RAQN | 0.436
60 | RTQS | 0.951
61 | RIQD | ≤ 0.2
62 | CQTC | ≤ 0.2
63 | RWDL | ≤ 0.2
64 | WRAH | ≤ 0.2
65 | AEGK | ≤ 0.2
66 | AIFS | ≤ 0.2
67 | DPKT | ≤ 0.2
68 | RMQH | 0.313
69 | RHQS | 0.927
70 | RFQS | 1
71 | RHQH | ≤ 0.2
72 | RSQD | ≤ 0.2
73 | RFQH | ≤ 0.2
74 | RSQS | 0.984
75 | RMQS | 1.02

Row | Variant | one-hybrid fitness for binding parS DNA
76 | RMQN | 0.501
77 | RFQN | 0.457
78 | RHQN | 0.382
79 | RSQN | 0.427
80 | GAHD | ≤ 0.2
81 | TLCR | ≤ 0.2
82 | MEVG | ≤ 0.2
83 | LAGY | ≤ 0.2
84 | QVDH | ≤ 0.2
85 | IRKY | ≤ 0.2
86 | FNNR | ≤ 0.2
87 | TAFI | ≤ 0.2
88 | QSRA | ≤ 0.2
89 | TERS | ≤ 0.2
90 | APMD | ≤ 0.2
91 | RLQH | 0.324
92 | RKQN | 0.3
93 | RKQD | ≤ 0.2
94 | RLQS | 1
95 | RKQS | 0.793
96 | RLQP | 0.206
97 | ERKR | ≤ 0.2
98 | LEPN | ≤ 0.2
99 | CCRD | ≤ 0.2
100 | QNCR | ≤ 0.2

Row | Variant | one-hybrid fitness for binding parS DNA
101 | RQVK | ≤ 0.2
102 | RQVQ | ≤ 0.2
103 | RQVG | 0.88
104 | RQKG | 0.939
105 | RQKH | 0.269
106 | RQKN | 0.433
107 | WNHS | ≤ 0.2
108 | KAIM | ≤ 0.2
109 | IGNS | ≤ 0.2
110 | NFGS | ≤ 0.2
111 | GEDR | ≤ 0.2
112 | QFAT | ≤ 0.2
113 | GTTA | ≤ 0.2
114 | ATEM | ≤ 0.2
115 | RTRM | 0.517
116 | RTDM | 0.289
117 | RTKM | 0.594
118 | RSKM | 0.378
119 | RTYM | 0.341
120 | RTVM | 0.315
121 | TLKA | ≤ 0.2
122 | TQQG | ≤ 0.2
123 | HCKF | ≤ 0.2
124 | YAFG | ≤ 0.2
125 | KYYR | ≤ 0.2

Row | Variant | one-hybrid fitness for binding parS DNA
126 | ILTL | ≤ 0.2
127 | RISN | 0.454
128 | RMSD | ≤ 0.2
129 | RPSS | ≤ 0.2
130 | RMSH | ≤ 0.2
131 | RHSP | ≤ 0.2
132 | RHSN | 0.379
133 | RCSS | 0.978
134 | RMSS | 0.977
135 | RISS | 0.992
136 | RHSS | 0.912
137 | RISD | ≤ 0.2
138 | RCSD | ≤ 0.2
139 | AKPM | ≤ 0.2
140 | LGTM | ≤ 0.2
141 | TQKH | ≤ 0.2
142 | LPSR | ≤ 0.2
143 | NDSK | ≤ 0.2
144 | CAPL | ≤ 0.2
145 | RWPN | ≤ 0.2
146 | SQSF | ≤ 0.2
147 | PHLE | ≤ 0.2
148 | GVSS | ≤ 0.2
149 | LVRT | ≤ 0.2
150 | RFSH | ≤ 0.2

Row | Variant | one-hybrid fitness for binding parS DNA
151 | FMSS | ≤ 0.2
152 | RFSS | 1.01
153 | RKSP | ≤ 0.2
154 | RFSP | ≤ 0.2
155 | RASN | 0.435
156 | RKSN | 0.296
157 | RKSS | 0.811
158 | RASS | 1
159 | FMSD | ≤ 0.2
160 | RASH | 0.225
161 | FMSQ | 0.554
162 | IYTS | ≤ 0.2
163 | TWRH | ≤ 0.2
164 | GPLA | ≤ 0.2
165 | YVAM | ≤ 0.2
166 | RYVW | 0.209
167 | HRKW | ≤ 0.2
168 | RSSD | ≤ 0.2
169 | RSSS | 0.99
170 | RSSP | ≤ 0.2
171 | YNTS | ≤ 0.2
172 | RSGT | 0.91
173 | RPGT | ≤ 0.2
174 | RGGT | 0.493
175 | REGT | 0.201

Row | Variant | one-hybrid fitness for binding parS DNA
176 | RDGT | ≤ 0.2
177 | RCGT | 0.882
178 | TFAS | ≤ 0.2
179 | AMCN | ≤ 0.2
180 | LFSE | ≤ 0.2
181 | CKQG | ≤ 0.2
182 | NSAT | ≤ 0.2
183 | RQKR | ≤ 0.2
184 | RQKK | ≤ 0.2
185 | RQVF | ≤ 0.2
186 | RQKC | 0.926
187 | RQVR | ≤ 0.2
188 | RQVC | 0.828
189 | RWNM | 0.221
190 | RWNC | 0.79
191 | RWDC | 0.635
192 | RWDY | 0.264
193 | RWDM | ≤ 0.2
194 | RWNR | ≤ 0.2
195 | GKCT | ≤ 0.2
